Pf Dd2 inh = Plasmodium falciparum Dd2 growth inhibition; P. falciparum Dd2 growth, SYBR Green, 72 h; Potency, µM (top dose mostly 28.9 µM), most hits filed as inhibitors; 120,000 compounds, 4.3% hits; AID 1347417; active = well fitted inhibition curve with a large enough effect; also: nearly all actives have a fitted effect of over 65% in size
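Readout: SYBR Green fluorescence, 485 nm excitation, 535 nm emission, after ~16 h lysis at 37C. Before that, Dd2-infected red cells (2.5% hematocrit) grew 72 h with compound, 29 uM top final concentration.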
Large screens that a line does not name were inactive. The full list was thinned out, with hits kept by preference.

COc1ccc(-c2[nH]nc3ncc(-c4cn[nH]c4)nc23)c(C)c1	none
CCc1noc(CC2CCOC3(CCN(S(=O)(=O)c4cccc(OC)c4)CC3)C2)n1 (centres undefined)	none
Cc1ccc(C(=O)Nc2ccc(S(=O)(=O)N(Cc3ccccc3)c3ccccc3)cc2)cc1	none
CC(C)C[C@@H]1N[C@H](C(=O)NCc2ccccc2)Cc2cn(Cc3cccnc3)c3cccc1c23	none
CN(C)c1ccc(CN2Cc3[nH]cnc3C[C@H]2C(=O)N2CCC(Cc3ccccc3)CC2)cc1	none
CCn1c(C(=O)N2CCC(C(=O)NCCc3ccccc3)CC2)cc2sccc21	none
Cc1ccc(NC(=O)c2sc(-n3nc(C)c(Cc4ccc5c(c4)OCO5)c3C)nc2C)cc1Cl	none
CCn1cc(C(=O)N2CCN(c3cc(C)ccc3C)CC2)c(=O)c2cc(S(=O)(=O)N3CCOCC3)ccc21	none
Cc1nc2c(c(-c3ccc(Cl)cc3)n1)CN(C(=O)c1ccc3c(c1)OCO3)CC2	none
COCCCNC(=O)C1c2ccccc2C(=O)N(c2ccccc2)C12CCCCC2 (centres undefined)	none
CNC(=O)[C@@H](Cc1ccccc1)N1CCC[C@H]1C(=O)NC(C)(C)C	none
O=C(N[C@H]1CO[C@H]2[C@@H]1OC[C@@H]2Nc1nccc(-c2ccc(-c3ccccc3)cc2)n1)C1CC1	none
O=c1[nH]c(N2CCOCC2)nc2c1CCN(Cc1ccc(Cl)cc1F)CC2	Pf Dd2 inh 0.32µM
Cc1ccc(CN(Cc2ccco2)C(=O)COc2ccccc2C)cc1	none
Cc1cn(CC(=O)N2CC[C@@](C)(O)[C@@H](Cc3ccccc3)C2)c(=O)[nH]c1=O	none
O=C(N[C@H]1CCN2C(=O)c3cc(-c4ccccc4F)ccc3NC(=O)[C@H]12)c1cnccn1	Pf Dd2 inh 5.6µM
COc1ccccc1NC(=O)CCn1ccn2nc3c(c2c1=O)CCCC3	none
O=C(CSc1nc2cc(C(=O)NC3CCCC3)ccc2c(=O)n1CC1CCCO1)c1cccc(Cl)c1 (centres undefined)	Pf Dd2 inh 10µM
O=C(NCCCN1CCc2ccccc2C1)C1Cn2cccc2C(=O)N1Cc1ccccc1 (centres undefined)	Pf Dd2 inh 0.89µM
CC(=O)NCC(=O)N1CCCC(n2cc(-c3nc(-c4ccccc4)no3)nn2)C1 (centres undefined)	none
Cc1ccc(C)c(N2CCN(C(=O)CCNS(=O)(=O)c3ccc4c(c3)CCN4C(=O)C3CC3)CC2)c1	none
CN(C)c1ccc(CN2CCn3c(nn(-c4ccc([N+](=O)[O-])cc4)c3=O)C2)cc1	none
COC1CCN(c2ncc(C(C)(C)C(=O)O)c(N3CCOCC3)n2)CC1	none
N#Cc1ccc(C(=O)N2CC[C@H]3C(=O)NCCCCCCN(Cc4ccncc4)[C@@H]3C2)cc1	none
COc1ccc(C[C@H](NC(=O)C2=C[C@@H](NC(=O)c3cccc(F)c3)[C@@H](O)[C@H](O)C2)C(N)=O)cc1	none
Cc1occc1C(=O)N[C@@H]1CN(c2ccncn2)C[C@H]1CN(C)C	none
Cc1ccc(C)c(C(=O)CSc2nc3cc(C(=O)NC4CCCC4)ccc3c(=O)n2CC2CCCO2)c1 (centres undefined)	Pf Dd2 inh 10µM
Cc1cc2cc(C(=O)N3CCC4(CC3)C(=O)N(C)c3ccccc34)ccc2o1	none
CC(C)(C)C(=O)Nc1nc2c(s1)C[C@@H]1[C@](C)(CO)[C@H](O)CC[C@@]1(C)[C@@H]2CC(=O)NCc1ccco1	none
Cc1cccc(NC(=O)c2c(NC(=O)c3ccccc3)sc3c2CCCC3)c1	none
CCOC(=O)CC1CCCCN1S(=O)(=O)Cc1ccccc1F (centres undefined)	none
COc1ccc(C(=O)Nc2c(C(=O)c3ccc(F)cc3)oc3ccccc23)cc1	none
COC(=O)CCC(=O)N1CCCC(c2nc(SCCN3CCOCC3)ncc2C)C1 (centres undefined)	none
CCOc1ccccc1NC(=O)c1c(NCc2ccc(OC)c(OC)c2OC)sc2c1CCC(C)C2 (centres undefined)	none
Cc1ccnc(N2CC3CCC(C2)N3CC(F)(F)F)c1[N+](=O)[O-]	none
CCCS(=O)(=O)N1CCC2(CC1)C(OC)CN2c1cccc(F)c1 (centres undefined)	none
CN(C)c1cccc(C(=O)N2CCC3(CC2)N=C(c2ccc(Br)cc2)NO3)c1	none
CN1[C@@H](CCC(=O)NCc2ccco2)CNC(=O)[C@@H]2[C@H]1CCN2Cc1cccc(Cl)c1	none
CCC(C)NC(=O)c1sc2nc(C)c(C(=O)Nc3ccc(C)cc3C)c(-c3ccc(Cl)cc3)c2c1N (centres undefined)	none
COCCCNC(=O)C1COC2(CCCCC2)N1C(=O)c1c(OC)cccc1OC (centres undefined)	Pf Dd2 inh 6.3µM
CN(C)c1ccc(CN2CCC3(C2)C(=O)N(C)c2ccccc23)cc1 (centres undefined)	none
CC(=O)N1CCC2(CC1)CC(Cc1ccccc1)=NO2	none
O=C1CC2(CCN(S(=O)(=O)c3ccccc3)CC2)Oc2cc(Cl)ccc21	none
Cc1noc(C)c1CC(=O)NCC1CCN(c2cc(-c3ccccc3)[nH]n2)CC1	none
O=C(O)c1ccc(CN2C[C@H](O)C[C@H]2c2nc(CS(=O)(=O)c3ccc(F)cc3)no2)cc1	none
COc1cccc(CC(=O)NCC2Cn3cccc3C(=O)N2Cc2ccccc2)c1 (centres undefined)	none
CCOCc1cc(CN2CCN(c3cccc(Cl)c3)CC2)c(O)c2ncccc12	Pf Dd2 inh 2.8µM
Cc1ccc(C2C=C(c3ccc(Cl)cc3)Nc3nc(NC(=O)c4ccco4)nn32)cc1 (centres undefined)	Pf Dd2 inh 3.55µM
COc1ccccc1CNC(=O)CCc1ccc2c(c1)CN(S(C)(=O)=O)CCO2	none
CCc1ccc(NC(=O)COc2cccc(-c3nnc4n3CCCC4)c2)cc1	Pf Dd2 inh 5µM
COc1ccc(-c2ccc3onc(C)c3n2)cc1OC	none
CCC(=O)N1CCC(N2CC(OCC3CC3)C23CCOCC3)CC1 (centres undefined)	none
CCc1ccc(Cn2nnc3c(=O)[nH]c(C4CCCN(C(=O)c5cccc(Cl)c5)C4)nc32)cc1 (centres undefined)	none
COCC(=O)N(C1CCOCC1)C1CCN(S(=O)(=O)c2cccc(C)c2)CC1	none
COc1cccc(NC(=O)c2sc3nc(C)c(C(=O)Nc4ccc(C)cc4C)c(-c4ccco4)c3c2N)c1	Pf Dd2 inh 3.16µM
COc1ccccc1[C@@H]1CN(C(=O)C2CCOCC2)C[C@H]1C(=O)O	none
O=C(c1cc(F)ccc1F)N1CCCC(c2nc(C3CCOCC3)no2)C1 (centres undefined)	none
Oc1ccccc1Nc1nc(-c2ccccc2)c2cc(Cl)ccc2n1	Pf Dd2 inh 5.01µM
COc1ccc(C(=O)N2CCC3(CC2)CC(O)CCO3)c(C)c1 (centres undefined)	none
COc1ccc(C(=O)NCC(c2ccc3c(c2)OCO3)N2CCOCC2)cc1 (centres undefined)	none
COc1ccc(C2Cn3nnc(C(=O)N4CCC(C(=O)NC5CCCCC5)CC4)c3CO2)cc1 (centres undefined)	none
Cc1ccc(CNC(=O)c2ccc3nc(SCc4ccc(F)cc4)[nH]c3c2)cc1	none
Cc1ccc(OC2CCN(C(=O)C3CCCN(CC(N)=O)C3)CC2)cc1 (centres undefined)	none
Cc1cc(C)cc(NC(=O)c2ccc3c(c2)N(C)C2CCCN2C3=O)c1 (centres undefined)	none
COc1nccnc1NC1CCN(C(=O)c2cnccn2)CC1	none
O=C(c1ccsc1)N1CCn2c(nnc2[C@@H]2C[C@@H](O)CN2Cc2ccccc2)C1	none
CCCCCn1c(=N)n(CC(O)COc2cccc(C)c2)c2ccccc21 (centres undefined)	Pf Dd2 inh 1µM
CCOc1ccc(OCC)c(NC(=O)C2CCCN(S(=O)(=O)c3ccc(C)cc3)C2)c1 (centres undefined)	none
O=C1NC(C(=O)NCc2cccnc2)Cn2cccc21 (centres undefined)	none
COc1ccc(C(CC(=O)N2CCCC2)c2cn(Cc3ccccc3)c3ccccc23)cc1OC (centres undefined)	none
Cc1cc(C(=O)N(C)CC2CCCN(CCc3ccccc3F)C2)n[nH]1 (centres undefined)	none
COc1ccc(-c2cc(-c3cccc(C(N)=O)c3)cn3cncc23)cc1	Pf Dd2 inh 3.5µM
COc1ccc(NC(=O)Cn2cnc3sc(C)c(S(=O)(=O)N4CCN(C)CC4)c3c2=O)cc1Cl	none
CCOC(=O)C1=C(C)N=C2SC=C(CC(=O)NC3CC3)N2C1c1cccc(OC)c1OC (centres undefined)	none
COc1ccc(C(CC(=O)NCc2ccccc2)c2c[nH]c3ccccc23)cc1OC (centres undefined)	none

Bioassay records: PubChem, National Center for Advancing Translational Sciences (NCATS)
